Active and inactive are the calls of the source.
Columns and labels:
[1] = system: Plasmodium falciparum Sir2 (PF13_0152, Sir2A); experiment: pfSir2 binders on small-molecule microarrays, primary screen, biochemical, small-molecule microarray, 635 nm fluorescence (AID 1098); conditions: small-molecule microarray binding, fluorescence 635 nm; higher = more signal;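 also: score merges spot fluorescence intensity with its signal-to-noise ratio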
[2] = small-molecule microarray binders of probe aDKK1, primary screen, biochemical, biotinylated probe, 635/667 nm fluorescence (AID 1099); conditions: higher = more signal;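 also: score merges 667nm spot fluorescence with signal to noise across triplicate slides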
[3] = small-molecule microarray binders of probe aCHRDL2, primary screen, biochemical, biotinylated probe, 635/667 nm fluorescence (AID 1100); conditions: higher = more signal
[4] = splicing luciferase reporter signal modulators, primary screen, spliceosome inhibition project, cell-based, HEK293, splice +/- reporter (AID 1101); conditions: luminescence, 24 h, higher = more signal, called active from +8 up or from −8 down;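 also: HEK293 cells carrying a splicing-competent luciferase reporter gene; test concentration not given here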
[5] = target: Fibroblast growth factor 10 (Homo sapiens) (UniProt O15520); experiment: FGF10 binders on small-molecule microarrays, primary screen, biochemical, small-molecule microarray, 635 nm fluorescence (AID 1102); conditions: FGF10 binding, fluorescence 635 nm, higher = more signal
[6] = system: glycogen synthase kinase-3 (GSK3A per assay name; protocol says GSK3B); experiment: GSK3 binders on small-molecule microarrays, primary screen, biochemical, small-molecule microarray, 635 nm fluorescence, GSK3A (AID 1103); conditions: small-molecule microarray binding, fluorescence 635 nm; higher = more signal; also: the record names both GSK3A and GSK3B
[7] = target: Epidermal growth factor receptor (Homo sapiens) (UniProt P00533); experiment: EGFR binders on small-molecule microarrays, primary screen, biochemical, small-molecule microarray, 635 nm fluorescence (AID 1104); conditions: EGFR binding, higher = more signal;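 also: score merges 667 nm emission intensity with spot signal to noise over triplicate slides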
[8] = target: Follistatin-related protein 3 (Homo sapiens) (UniProt O95633); experiment: FSTL3 binders on small-molecule microarrays, primary screen, biochemical, small-molecule microarray, 635 nm fluorescence (AID 1105); conditions: FSTL3 binding, higher = more signal;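 also: score merges emission near 667 nm and signal to noise per printed spot across three slides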
[9] = target: Dickkopf-related protein 1 (Homo sapiens) (UniProt O94907); experiment: DKK1 binders on small-molecule microarrays, primary screen, biochemical, small-molecule microarray, 635 nm fluorescence scan (AID 1106); conditions: DKK1 binding, higher = more signal;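 also: score merges emission near 667 nm with signal to noise over three replicate slides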
[10] = system: Inhibin beta A chain (activin A); experiment: INHBA (activin A) binders on microarrays, primary screen, biochemical, small-molecule microarray, 635 nm fluorescence scan (AID 1107); conditions: small-molecule microarray binding, higher = more signal;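 also: mouse activin A protein probed at 4.33 µg/mL on printed slides; score merges bound-protein fluorescence near 667 nm with spot signal-to-noise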
[11] = system: Human papillomavirus type 1a protein E7 (residues 44-93); experiment: HPV1a E7 fragment binders on microarrays, primary screen, biochemical, small-molecule microarray, residues 44-93, 635 nm fluorescence (AID 1108); conditions: small-molecule microarray binding, fluorescence 635 nm; higher = more signal;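 also: E7 fragment applied at 1 µg/mL in TBST for 1 h at 4 C; score combines spot fluorescence with its signal to noise ratio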
[12] = modulators of HCV replicon luciferase signal, primary screen, HCV replication inhibitor project, Huh7 cells, luciferase reporter (AID 1109); conditions: 48 h, higher = more signal;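 also: huh7 hepatoma cells harbouring a luciferase neomycin HCV replicon reporter; luciferase luminescence as measure of HCV replicon replication; test concentration not given here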
[13] = target: Left-right determination factor 2 (Homo sapiens) (UniProt O00292); experiment: LEFTY2 binders on small-molecule microarrays, primary screen, biochemical, small-molecule microarray, 635 nm fluorescence scan (AID 1110); conditions: LEFTY2 binding, higher = more signal
[14] = target: Calmodulin-1 (Homo sapiens) (UniProt P0DP23); experiment: CALM1 binders on microarrays, EGTA buffer, profiling panel, biochemical, small-molecule microarray, Cy5-labelled CALM1 (AID 1111); conditions: Cy5-CALM1 binding fluorescence, higher = more signal;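 also: labelled calmodulin applied in Tris saline Tween buffer holding calcium plus EGTA and DTT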
[15] = target: Calmodulin-1 (Homo sapiens) (UniProt P0DP23); experiment: calcium-bound CALM1 binders on microarrays, profiling panel, artefact control for SMM control-protein annotation, biochemical, small-molecule microarray, Cy5-labelled CALM1, plus calcium (AID 1112); conditions: Cy5-CALM1 binding fluorescence, higher = more signal;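 also: score merges spot fluorescence with signal to noise from triplicate slides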
[16] = small-molecule microarray binders of probe aWnt5a, primary screen, biochemical, biotinylated probe, 635/667 nm fluorescence (AID 1113); conditions: higher = more signal;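 also: score merges 667 nm fluorescence intensity with signal-to-noise per printed feature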
[17] = small-molecule microarray binders of probe aShh, primary screen, biochemical, biotinylated probe, 635/667 nm fluorescence (AID 1114); conditions: higher = more signal;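 also: probe is biotin-labelled aShh protein from a stem cell growth factor screen; measures binding of labelled protein to compounds printed on the slide; score merges feature fluorescence at 667 nm with signal-to-noise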
[18] = small-molecule microarray binders of probe aNog, primary screen, biochemical, biotinylated probe, 635/667 nm fluorescence (AID 1115); conditions: higher = more signal;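 also: probe is biotinylated aNog protein used at 0.15 µg/mL for 1 h at 4 C; z-score combines 667 nm fluorescence of each spot with its signal to noise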
[19] = target: Torsin-1A-interacting protein 1 (Homo sapiens) (UniProt Q5JTV8); experiment: LAP1 binders from COS7 cell lysate, primary screen, small-molecule microarray, 635/667 nm fluorescence (AID 1116); conditions: COS7-hLAP1 lysate binding, 635 nm fluorescence, higher = more signal
[20] = target: Alpha-bungarotoxin (Bungarus multicinctus) (UniProt P60615); experiment: alpha-bungarotoxin binders on microarray, profiling panel, artefact control for SMM control protein annotation, biochemical, small-molecule microarray, Alexa647 label, 635/667 nm fluorescence (AID 1117); conditions: alpha-BTX-A647 binding fluorescence, higher = more signal
Sequence of Alpha-bungarotoxin (Bungarus multicinctus) (P60615 whole entry, looked up): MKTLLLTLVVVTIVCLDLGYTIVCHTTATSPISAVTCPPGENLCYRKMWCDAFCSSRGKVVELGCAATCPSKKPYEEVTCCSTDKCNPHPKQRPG

Sequence of Dickkopf-related protein 1 (Homo sapiens) (O94907 whole entry, looked up): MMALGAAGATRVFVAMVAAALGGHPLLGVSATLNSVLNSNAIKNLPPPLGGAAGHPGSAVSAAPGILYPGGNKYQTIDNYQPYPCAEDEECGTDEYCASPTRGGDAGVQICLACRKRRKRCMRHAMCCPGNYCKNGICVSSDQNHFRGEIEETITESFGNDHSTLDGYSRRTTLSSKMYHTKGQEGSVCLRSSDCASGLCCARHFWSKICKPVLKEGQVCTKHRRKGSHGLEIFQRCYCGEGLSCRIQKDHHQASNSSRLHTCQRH
Sequence of Fibroblast growth factor 10 (Homo sapiens) (O15520 whole entry, looked up): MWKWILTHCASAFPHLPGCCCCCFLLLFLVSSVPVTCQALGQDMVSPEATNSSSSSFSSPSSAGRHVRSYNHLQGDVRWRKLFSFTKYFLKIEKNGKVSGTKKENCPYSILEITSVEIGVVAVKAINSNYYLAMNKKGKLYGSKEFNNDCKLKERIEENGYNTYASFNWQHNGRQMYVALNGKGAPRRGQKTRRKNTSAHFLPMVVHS
Sequence of Torsin-1A-interacting protein 1 (Homo sapiens) (Q5JTV8 whole entry, looked up): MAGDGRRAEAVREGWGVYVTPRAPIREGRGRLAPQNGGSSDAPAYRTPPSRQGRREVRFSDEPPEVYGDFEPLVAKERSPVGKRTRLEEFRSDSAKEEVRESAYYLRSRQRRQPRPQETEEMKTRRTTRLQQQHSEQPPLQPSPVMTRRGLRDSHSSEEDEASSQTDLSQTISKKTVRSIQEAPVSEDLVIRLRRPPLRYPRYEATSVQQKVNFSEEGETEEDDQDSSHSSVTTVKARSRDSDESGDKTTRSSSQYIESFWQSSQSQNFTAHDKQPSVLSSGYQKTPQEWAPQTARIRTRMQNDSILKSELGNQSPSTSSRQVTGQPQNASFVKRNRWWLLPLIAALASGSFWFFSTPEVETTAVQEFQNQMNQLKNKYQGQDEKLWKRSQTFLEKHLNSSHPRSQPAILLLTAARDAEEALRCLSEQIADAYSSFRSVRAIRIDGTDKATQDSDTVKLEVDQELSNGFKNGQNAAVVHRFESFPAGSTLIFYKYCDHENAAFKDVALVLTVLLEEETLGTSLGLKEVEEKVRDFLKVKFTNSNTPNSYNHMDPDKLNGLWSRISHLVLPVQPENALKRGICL
Sequence of Epidermal growth factor receptor (Homo sapiens) (P00533 whole entry, looked up): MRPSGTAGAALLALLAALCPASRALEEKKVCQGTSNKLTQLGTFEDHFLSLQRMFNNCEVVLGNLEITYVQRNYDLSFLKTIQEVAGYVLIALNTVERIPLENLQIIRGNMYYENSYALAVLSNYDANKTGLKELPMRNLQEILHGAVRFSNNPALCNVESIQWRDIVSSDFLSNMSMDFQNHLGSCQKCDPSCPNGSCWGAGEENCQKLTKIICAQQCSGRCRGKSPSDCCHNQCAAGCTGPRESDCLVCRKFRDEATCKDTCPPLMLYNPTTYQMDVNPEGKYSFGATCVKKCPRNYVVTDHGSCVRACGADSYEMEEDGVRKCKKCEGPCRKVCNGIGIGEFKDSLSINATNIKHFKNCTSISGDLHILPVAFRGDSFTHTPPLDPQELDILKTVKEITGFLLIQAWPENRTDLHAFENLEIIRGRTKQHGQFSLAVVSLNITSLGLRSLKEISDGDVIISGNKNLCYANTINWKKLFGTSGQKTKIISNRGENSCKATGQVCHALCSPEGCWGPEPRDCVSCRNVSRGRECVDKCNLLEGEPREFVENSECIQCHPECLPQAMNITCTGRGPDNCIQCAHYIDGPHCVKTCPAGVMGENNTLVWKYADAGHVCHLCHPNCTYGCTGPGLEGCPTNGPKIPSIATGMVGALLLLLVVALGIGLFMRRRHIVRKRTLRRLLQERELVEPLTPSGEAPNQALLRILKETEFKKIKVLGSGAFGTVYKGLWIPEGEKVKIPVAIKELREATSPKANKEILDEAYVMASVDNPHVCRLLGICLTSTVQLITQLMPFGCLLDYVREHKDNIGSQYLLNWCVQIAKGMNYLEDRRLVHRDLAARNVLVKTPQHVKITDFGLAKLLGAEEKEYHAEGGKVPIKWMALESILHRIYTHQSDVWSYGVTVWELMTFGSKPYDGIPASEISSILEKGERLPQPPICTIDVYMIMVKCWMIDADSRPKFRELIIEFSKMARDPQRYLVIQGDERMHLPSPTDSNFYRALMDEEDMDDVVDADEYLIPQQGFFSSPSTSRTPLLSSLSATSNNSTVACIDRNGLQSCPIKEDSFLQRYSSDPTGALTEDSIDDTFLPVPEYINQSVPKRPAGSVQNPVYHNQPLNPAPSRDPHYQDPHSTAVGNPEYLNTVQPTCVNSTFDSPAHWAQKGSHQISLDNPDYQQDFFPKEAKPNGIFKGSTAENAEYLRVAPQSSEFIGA
Sequence of Left-right determination factor 2 (Homo sapiens) (O00292 whole entry, looked up): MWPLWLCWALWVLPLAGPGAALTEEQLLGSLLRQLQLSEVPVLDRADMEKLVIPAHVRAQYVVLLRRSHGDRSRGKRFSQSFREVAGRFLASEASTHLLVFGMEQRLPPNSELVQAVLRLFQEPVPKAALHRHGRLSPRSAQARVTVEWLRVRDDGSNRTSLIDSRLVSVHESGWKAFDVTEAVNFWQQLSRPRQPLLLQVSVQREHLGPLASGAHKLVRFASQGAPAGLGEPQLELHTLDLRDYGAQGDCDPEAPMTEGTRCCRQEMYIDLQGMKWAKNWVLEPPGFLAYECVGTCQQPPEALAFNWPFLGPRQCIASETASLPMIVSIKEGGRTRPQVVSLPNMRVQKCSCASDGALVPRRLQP
Sequence of Follistatin-related protein 3 (Homo sapiens) (O95633 whole entry, looked up): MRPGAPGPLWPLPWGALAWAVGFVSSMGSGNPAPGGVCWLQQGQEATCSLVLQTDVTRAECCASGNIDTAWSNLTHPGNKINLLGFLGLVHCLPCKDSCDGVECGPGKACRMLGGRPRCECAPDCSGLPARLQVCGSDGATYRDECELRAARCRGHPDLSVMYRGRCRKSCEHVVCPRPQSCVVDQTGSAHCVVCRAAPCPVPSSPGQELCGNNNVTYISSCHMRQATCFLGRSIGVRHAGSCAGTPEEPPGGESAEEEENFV

SMILES | composite z-score [1] | composite z-score [2] | composite z-score [3] | z-score [4] | composite z-score [5] | composite z-score [6] | composite z-score [7] | composite z-score [8] | composite z-score [9] | composite z-score [10] | composite z-score [11] | z-score [12] | composite z-score [13] | composite z-score [14] | composite z-score [15] | composite z-score [16] | composite z-score [17] | composite z-score [18] | composite z-score [19] | composite z-score [20]
O=C(Nc1cc(Br)ccc1C(=O)NCc1cccc(O)c1)c1ccccc1 | 0.487 | 0.429 | -0.339 | -0.419 (inactive) | 0.394 | 0.476 | 0.379 | 0.148 | 0.257 | -0.0621 | 0.27 | -2.32 | 0.547 | 1.48 | 0.22 | 0.0297 | -0.252 | -0.75 | 0.888 | 1.36
COCC1=C([C@H](O)CCc2ccccc2)[C@H](CO)[C@@H]2C(=O)N(C)C(=O)[C@@H]2C1 | -0.129 | -0.541 | -0.578 | 0.559 (inactive) | 0.397 | 0.189 | 0.456 | 0.0826 | 0.408 | 0.42 | -0.121 | 0.216 | 0.394 | -0.205 | -0.783 | -0.104 | -0.164 | -0.172 | 0.478 | -0.152
C[C@H]1ON(c2ccccc2)[C@@H](c2ccccc2)[C@@H]1C(=O)N1C(=O)OC[C@@H]1c1ccccc1 | 0.0672 | -0.138 | -0.351 | 0.216 (inactive) | 0.675 | 0.363 | 0.356 | 0.699 | 0.289 | 0.631 | 0.184 | -0.432 | 0.521 | -0.238 | -0.162 | -0.134 | -0.251 | -0.0855 | 0.357 | -0.1
C=CC[C@@]1(C(=O)NCC(O)CO)N=C(c2ccc(OCCCO)cc2)O[C@@H]1c1ccccc1 (stereo not given in full) | 1.46 | 1.24 | 1.34 | -0.195 (inactive) | 1.47 | 0.0168 | -0.829 | -0.29 | -0.135 | 0.505 | 1.21 | 0.235 | -0.834 | 2.22 | 0.971 | 0.512 | 0.786 | -0.419 | 3.73 | 2.59
C=CCC(OC(C)=O)[C@@H]1[C@@H](N(Cc2cccc3ccccc23)C(=O)c2ccc(C)cc2)c2cc(OCCCO)ccc2N1C(=O)c1ccc2ccccc2c1 (stereo not given in full) | -0.269 | -0.259 | 0.281 | -1.86 (inactive) | 0.11 | 0.0882 | 0.286 | 0.421 | 0.181 | 1.08 | -0.44 | -0.945 | 0.346 | -0.0236 | -0.0542 | 0.0229 | -0.0793 | -0.329 | 0.139 | 0.132
COC(=O)C(CC#Cc1ccc2c(c1)[C@]1(C(=O)N2)[C@H](c2ccc(O)cc2)N2[C@H](c3ccccc3)[C@H](c3ccccc3)OC(=O)[C@H]2[C@@H]1C(N)=O)C(=O)OC | -0.532 | -0.207 | 0.613 | -0.192 (inactive) | -1.48 | -1.29 | -0.856 | -1.89 | -0.841 | -0.611 | -0.863 | -0.32 | -0.91 | -1.27 | 0.842 | -0.202 | -0.352 | -0.263 | -0.931 | -1.83
CCCC[C@@H](O)C1=C(COc2ccccc2)Cn2c(=O)n(-c3ccccc3)c(=O)n2[C@H]1CO | -0.229 | -0.396 | -0.444 | -2.11 (inactive) | 0.217 | 0.106 | 0.111 | -0.423 | -0.0681 | 0.606 | -0.616 | -1.52 | 0.0253 | -0.634 | -0.116 | -0.124 | -0.248 | -0.182 | -0.222 | -1.62
C=CCN1C(=O)[C@@]2(O[C@@H](CCn3cc([C@H](O)c4ccccc4)nn3)[C@H]([Si](C)(C)c3ccc(OC)cc3)[C@H]2C)c2cc(NC(=O)c3ccc(OC)cc3)ccc21 | 0.185 | 0.041 | 0.143 | -0.345 (inactive) | -0.0229 | 0.0579 | -0.128 | 0.382 | 0.183 | 1.07 | 0.795 | -3.99 | 0.426 | 0.607 | 0.14 | -0.0735 | 0.0815 | 0.338 | 0.385 | 0.627
C=CC[C@]1(C(=O)N(C)C)N=C(c2ccc(OCCCO)cc2)O[C@H]1c1ccccc1 | 1.05 | 0.135 | 0.953 | -1.04 (inactive) | 1.21 | 0.254 | -0.489 | 0.479 | -0.228 | 0.832 | 1.46 | -2 | -0.309 | 1.57 | 0.19 | 0.224 | 0.33 | 1.15 | 0.765 | 1.25
C/C=C/[C@@H](CCn1cc([C@H](O)c2ccccc2)nn1)[Si](C)(C)c1ccc(OC)cc1 | 1.53 | -0.414 | 0.476 | -0.406 (inactive) | -0.71 | -0.507 | -0.849 | -0.748 | -0.0219 | 0.0838 | 0.434 | -2.6 | -1.32 | -1.34 | -1.35 | -0.012 | 0.0639 | -0.738 | 0.834 | 0.478
C=CCC(OC(C)=O)[C@@H]1[C@@H](N(Cc2cccc3ccccc23)C(=O)Cc2ccc(F)cc2)c2cc(OCCCO)ccc2N1C(=O)Cc1ccc(OC)cc1 (stereo not given in full) | -0.44 | -0.0312 | 0.0398 | -1.07 (inactive) | 0.398 | -0.0555 | -0.0723 | 0.665 | 0.104 | 1.25 | 0.0243 | -0.81 | 0.584 | 0.965 | -0.652 | -0.197 | -0.0557 | -0.122 | -0.0854 | -0.0482
